TDP1 cell CPT: growth inhibition of DT40 Tdp1-/-;hTDP1 cells with camptothecin (screen for TDP1 inhibitors) | Potency, µM (series often up to 46.2 µM), inactives show top-dose activity change, negative = growth inhibition, hits mostly inhibitors | chicken DT40 Tdp1-/-;hTDP1 cells + 20 nM CPT, ATP luminescence, 48 h | 420,000 tested, 12% active; further: nearly all actives have a fitted effect of over 55% in size
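Cell growth measured by CellTiter-Glo luminescence after a minimum 48 h, 37 C compound exposure with 20 nM CPT in Tdp1-knockout DT40 cells stably expressing hTDP1, seeded 400/well; qHTS titration format.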
HT1080 IDH1KD tx: kills HT-1080 cells with IDH1 knockdown; Potency, µM (doses to about 46.1 µM), inactives show top-dose activity, negative = toxicity, usual class: cytotoxic; 360,000 tested, 2% active; HT-1080 IDH1 knockdown viability, ATP luminescence, 48 h; AID 686971;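 further: 0% = DMSO wells and -100% = cell-free medium wells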
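In this qHTS, HT-1080 cells depleted of IDH1 are exposed for 48 h at 37 °C to compound titrations. Toxicity is scored from CellTiter-Glo luminescence, with DMSO as full viability and medium alone as none.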
KB-3-1 tox: kills parental KB-3-1 adenocarcinoma cells; KB-3-1 viability, CellTiter-Glo ATP luminescence, 72 h; Potency, µM (highest dose often 46.1 µM), usual class: cytotoxic; 400,000 tested, 1.4% active; further: nearly all actives have a fitted effect of over 60% in size
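Screening of KB-3-1 cells (DMEM, 10% FBS, phenol-red free) ran from lowest to highest compound concentration; after 72 h at 37 °C viability was read luminescently and curves fitted.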
TDP1 cell noCPT: qHTS for Inhibitors of human tyrosyl-DNA phosphodiesterase 1 (TDP1): qHTS in cells in absence of CPT; 420,000 tested, 15% active; AID 686978, 2013; Potency, µM (highest dose often 46.2 µM), for the others: top-dose activity change, negative = growth inhibition, most hits filed as inhibitors; DT40 Tdp1-/- hTDP1 cells, no CPT, ATP luminescence, 48 h; further: nearly all actives have a fitted effect of over 55% in size
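Compound effects on proliferation are scored in DT40 Tdp1-/-;hTDP1 cells in the absence of CPT. ATP levels (CellTiter-Glo luminescence) are recorded after a ≥48 hr, 37 °C incubation.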
KB-V1 cytotox: kills drug-selected multidrug resistant KB-V1 cells; Potency, µM (series often up to 46.1 µM), usual class: cytotoxic; 400,000 tested, 3.4% active; KB-V1 MDR cells viability, CellTiter-Glo, 72 h; AID 1347076; further: nearly all actives have a fitted effect of over 60% in size
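Following 72 h at 37 degrees C with compound, KB-V1 cell viability was read by CellTiter-Glo luminescence, medium being phenol-red-free DMEM plus 10% FBS; concentration-response parameters came from normalized, curve-fitted qHTS data.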
HT1080NT lethal: kills 2HG-producing HT-1080-NT fibrosarcoma cells. AID 686970. Potency, µM (series often up to 46.1 µM), for the others: top-dose activity, negative = less viability, usual class: cytotoxic. HT-1080-NT fibrosarcoma viability, CellTiter-Glo ATP luminescence, 48 h. 360,000 tested, 1.6% active;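 further: NT is the 2HG producing partner of a matched IDH1 knockdown line; 0% = DMSO-treated cells and -100% = media-only wells without cells; nearly all actives have a fitted effect of over 55% in size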
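Viability by CellTiter-Glo luminescence after 48 h compound exposure at 37C of HT-1080-NT cells (750/well, RPMI, 5% FBS). % activity scaled between DMSO wells and medium-only wells, then curve-fitted and categorized by curve class.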
* = called active by the depositor; i = inactive; ? = inconclusive; . = not tested or not shown; [ ] = another dose, or the depositor's remark. Hits are enriched below; roughly 19% of the tested compounds scored in any of these assays. The call rests on the fitted dose curve; in most records, active means well fitted curve in the direction sought with a large enough effect; inconclusive means small, poorly fitted or top-dose-only effect, or another doubt; inactive means no such curve, though single readings can be large; an effect the other way counts as inactive or inconclusive. Unless noted, on the % scale 0 is the no-effect control and ±100 the full control effect; potency means the concentration at half of the fitted maximal effect.

SMILES	TDP1 cell CPT	HT1080 IDH1KD tx	KB-3-1 tox	TDP1 cell noCPT	KB-V1 cytotox	HT1080NT lethal
CCOc1ccc(N2CC(NC(=O)C3CCCCC3)CC2=O)cc1 (centres undefined)	-6.9%	.	.	-1.7%	.	.
O=C(Nc1ccccc1)C1Cc2c(-c3ccco3)ccnc2O1 (centres undefined)	?	6.5%	i	?	?	2.2%
Cc1nc2nncn2c(NCc2ccc(Cl)cc2)c1C	2.59µM*	.	2.59µM*	0.82µM*	i	.
O=C(Cc1ccc(NC2=NC3CS(=O)(=O)CC3S2)cc1)NCCc1ccccc1 (centres undefined)	3.6%	-2.5%	i	-3.8%	i	0.9%
CCN1C(=O)/C(=C/C=C2/Sc3ccc4ccccc4c3N2CCO)SC1=S	?	-1.8%	i	?	i	-10.5%
O=C(c1ccco1)N1CCN(C(=O)c2ccco2)C1=S	2.59µM*	16.4µM*	11.6µM*	5.8µM*	16.4µM*	?
CCOC(=O)C1=NOC2(C1)C(=O)Nc1ccc(OC(F)(F)F)cc12 (centres undefined)	?	?	i	16.4µM*	i	?
CN1NC(c2ccccc2)NN(C)C1=O	18.4µM*	15.4%	i	-28.6%	i	-1.0%
COc1ccc(/C=C2\SC(=O)N(CCNC(=O)Cc3coc4cc(OC)ccc34)C2=O)cc1	?	-6.5%	?	?	5.8µM*	-9.8%
O=S1(=O)N=C(Oc2ccc(Br)cc2)c2ccccc21	.	.	i	.	i	.
CC(C)N(CCNC(=O)COc1ccc2oc3c(c2c1)CCCC3)C(C)C	?	?	i	23.1µM*	i	-21.3%
COc1ccc(-c2[nH]c(-c3ccc(C)cc3)nc2SCC(=O)NCC2CCCO2)cc1 (centres undefined)	?	.	i	?	i	.
CSc1ccccc1NC(=O)C(C)N(C)CC(=O)N1CCN(Cc2ccccc2)CC1 (centres undefined)	?	8.9%	i	20.6µM*	i	1.4%
CSc1c2c(nc3ncnn13)CCC2	16.8%	18.2%	i	-0.4%	i	8.0%
O=C1CC(c2ccccc2)CC(O)=C1C=NCc1ccccc1Cl (centres undefined)	2.31µM*	?	?	2.31µM*	?	5.62µM*
CCOC(CCn1c(SCc2ccc([N+](=O)[O-])cc2)nc2ccccc2c1=O)OCC	14.6µM*	-0.2%	i	13µM*	3.66µM*	-14.6%
CSC1=C(C#N)C(c2ccc3c(c2)OCO3)C2=C(CCCC2=O)N1 (centres undefined)	?	-7.3%	i	-22.1%	i	-6.3%
Cc1ccc(C)c(Nc2nn3c(=O)c4ccc(C(=O)NCCc5ccccc5)cc4nc3s2)c1	3.66µM*	.	i	8.2µM*	i	.
COc1ccc([C@H]2C[C@H](n3cc(C4CC4)nn3)[C@@H](O)CN2C(=O)C2CCCCC2)cc1	-5.6%	11.4%	?	2.9%	?	17.3%
CC1(C(=O)NCc2ccccn2)CCN1C(=O)Cc1ccc(Cl)cc1Cl (centres undefined)	-10.6%	25.9%	i	-17.9%	?	18.8%
CC(C)C1(C)NC(c2ccc3c(c2)OCO3)=CC(c2ccccc2O)N1 (centres undefined)	?	.	i	12.6µM*	i	.
O=C(CCCCCBr)N1CCC(CC2CC(c3cccc(Br)c3)=NO2)(C(=O)NCC2CCCCC2)CC1 (centres undefined)	?	-4.7%	?	20.6µM*	i	?
OC(c1ccc(-c2ccccc2)cc1)c1ncc(-c2cccc(F)c2)[nH]1 (centres undefined)	-23.2%	?	i	?	i	?
Cc1cccc(N2CCN(C(=O)NC3CCCCC3)CC2C)c1 (centres undefined)	-27.5%	15.0%	i	-7.9%	i	-0.5%
Cc1cc2nc(-c3ccco3)c(Cc3cccc(Cl)c3)n2c(C)c1Br	?	20.6µM*	i	?	i	29.1µM*
SMILES	TDP1 cell CPT	HT1080 IDH1KD tx	KB-3-1 tox	TDP1 cell noCPT	KB-V1 cytotox	HT1080NT lethal
Cc1ccc2[nH]c3c(c2c1)CCCC3=O	-4.5%	-6.2%	1.84µM*	4.8%	1.84µM*	-7.4%
O=C(Nc1nccs1)c1cc(-c2ccncc2)nc2ccccc12	-25.0%	-18.1%	i	?	?	2.3%
CC12CN(S(=O)(=O)c3ccccc3)CC(C)(CN(S(=O)(=O)c3ccccc3)C1)C2	2.31µM*	1.9%	i	?	i	18.7%
Cc1cnc(-n2ncc(C(=O)NCC3COCCO3)c2C2CC2)nc1-c1cccs1 (centres undefined)	-6.6%	.	.	-12.5%	.	.
COc1ccc(-n2c(=O)c3c(c4cc(OC)ccc4n3C)n(CC(=O)NCC3CCCO3)c2=O)cc1 (centres undefined)	-5.4%	.	i	?	i	.
Nc1c2c(nc3ccc(Br)cc13)N(Cc1ccccc1)CC2	?	-14.0%	?	20.6µM*	i	-10.3%
CC1Cc2ccccc2N1C(=O)CCn1cccn1 (centres undefined)	-2.6%	2.5%	i	?	i	4.7%
Fc1cccc(Cc2c(-c3ccc(Cl)cc3)nc3c(Cl)cc(C(F)(F)F)cn23)c1	-4.4%	11.9%	i	-19.6%	i	-0.5%
CCOC(=O)c1cnc2cc(-c3ccc(OCC)cc3)nn2c1-c1ccccc1	14.6µM*	.	.	8.2µM*	.	.
Cc1cnc(-n2ncc(C(=O)N(C)CC3COCCO3)c2C2CC2)nc1-c1cccs1 (centres undefined)	-15.1%[9.04 µM]	.	.	-7.1%	.	.
CCOC(=O)c1cc(-c2ccc(OC)cc2)n(CCC(=O)NC2CCC(C)CC2)c1C (centres undefined)	16.4µM*	.	.	23.1µM*	.	.
CC(=O)N(C)C1=C(N2CCOCC2)C(=O)c2ccccc2C1=O	0.184µM*	0.891µM*	1.16µM*	0.164µM*	11.6µM*	1.58µM*
Cc1ccc(C)c(Nc2nn3c(=O)c4ccc(C(=O)NC5CCCCC5)cc4nc3s2)c1	7.31µM*	.	i	8.2µM*	?	.
